# Data from PubChem BioAssay AID651593 (National Center for Advancing Translational Sciences (NCATS), 2012).
# Hit rate of the full screen: of about 1,100 compounds, about 860 (78%) were called active. Not shown: some 19% with an inconclusive outcome. So high a share suggests a set chosen from earlier hits. The list shows a part of the results. Unmarked numbers belong to inactive results. Calls follow the shape of the dose curve; as a rule, active = well fitted activation curve with a large enough effect; inconclusive = small, poorly fitted or top-dose-only effect; inactive = flat fitted curve, though single readings scatter.
# Test: qHTS of Nrf2 Activators: Hit Validation in Primary Assay; also: nearly all actives have a fitted effect of over 70% in size; as to activation: 0% is about no effect
# Details: Nrf2/ARE reporter cell assay; Potency: activation; series mostly up to 46.1 µM; activation: at the top concentration
# Description: Many diseases have some form of oxidative stress injury and ties to inflammation, causing a host of problems for the patient. The antioxidant response element (ARE) plays an important role in alleviating the harmful effects of oxidative stress. The antioxidant response element (ARE) is a transcriptional regulatory element involved in the activation of genes coding for a number of antioxidant proteins and detoxifying enzymes. These enzymes work in concert to protect tissues from oxidative insults and chemical toxicities in human hepatocytes and immune cells. The protective effects of ARE activation are primarily triggered through Nrf2 (NF-E2-related factor) binding to and activating AREs. It is known that Nrf2 controls the production of over 250 antioxidant and detoxification proteins (Hu et al., 2006), thereby protecting tissues by increasing cellular antioxidant content and suppressing inflammatory signaling pathways. The transcription factor Nrf2 is a central link between oxidative chemicals, such as phenolic antioxidants and electrophilic compounds, and the activation of ARE. Nrf2 levels are constitutively low as a consequence of its interaction with Keap1, which targets its degradation (Zipper and Mulcahy, 2002). Electrophiles react with key cysteine residues in Keap1, releasing Nrf2 and allowing its translocation to the nucleus. Once within the nucleus, Nrf2 complexes with coactivators such as p300, and binds to the AREs to induce gene transcription of cytoprotective enzymes, resulting in the prevention of toxicity. Activation of Nrf2 protects tissues by increasing cellular antioxidant content and suppressing inflammatory signaling pathways. Identifying novel and potent Nrf2 activators by using the AREc32 cell line to detect ARE activation by small molecules will lead to the identification and development of probes to study protective pathways in multiple tissues. These specific probes are essential to study the ARE pathway, and eventually to determine whether this pathway does activate genes that could protect against a host of diseases, including cardiovascular diseases, obesity, diabetes, Alzheimer's, and Parkinson's disease.
# This project's aim is to identify novel and potent Nrf2 activators by using the AREc32 cell line to detect ARE activation by small molecules, which will lead to the identification and development of probes to study the ARE pathway.
# NIH Chemical Genomics Center [NCGC]
# NIH Molecular Libraries Probe Centers Network [MLPCN]
# Assay Submitter (PI): Curtis Klaassen, University of Kansas Medical Center
# Quantification of ARE activation after compound treatment was measured by the Steady-Glo Luciferase (R) assay system (Promega) in AREc32_fluc stable cells. The Steady-Glo reagent acts by cell lysis and generation of a luminescent signal proportional to ARE activation, through the luciferase reporter in the AREc32 stable cell line. AREc32_fluc cells were harvested from T225 flask and resuspended in phenol red free OPTI-MEM medium with 5% FBS. Then 5 microL of 200,000 cells/mL resuspended cells were dispensed into each well of white, solid bottom, 1536-well tissue culture-treated plates using a Multidrop Combi dispenser. After overnight culture at 37 degrees C with 5% CO2, a total of 23 nL of compounds at 5 selected concentrations from the MLSMR/Sytravon or positive control (40 uM stock of CDDO-IM and 2 mM of tBHQ) in DMSO was transferred to each well of the assay plate using a pintool (Kalypsys, San Diego, CA), and the plates were further incubated at 37 degrees C with 5% CO2 for 24 hours. After that, 2 microL of Steady Glo luminescent substrate mix (Promega) was added to each well. The plate was incubated at room temperature for 30 minutes. The plates were measured on a ViewLux plate reader (PerkinElmer) with clear filter.
# Potency is read from the fitted curve at half-maximal effect.
SMILES,activation,Potency
Nc1ccc(S(=O)(=O)Nc2nccc(/C=C/c3cccc(Br)c3)n2)cc1,,3.26 µM (active)
N/C(=N\OC(=O)c1cc(Cl)ccc1Cl)c1cccnc1,,2.59 µM (active)
COC(=O)c1c(NC(=O)c2ccco2)sc(C)c1C,,2.59 µM (active)
CC(C)Oc1ccccc1/C=N/Nc1ccccc1[N+](=O)[O-],,3.26 µM (active)
O=[N+]([O-])c1cccc2ccc(/C=C/c3cccc(Br)c3)nc12,,1.84 µM (active)
O=C(CNC(=S)NC(=O)c1ccccc1Br)c1ccccc1,27.2%,
COC(=O)c1ccccc1NC(=O)c1cccs1,,14.6 µM (active)
[O-][n+]1onc2c3ccnnc3ccc21,,10.3 µM (active)
Cc1ccc(C(=O)Nc2nc(-c3ccco3)c(-c3ccco3)s2)o1,,0.92 µM (active)
CC(=NNc1ccc2ccccc2n1)c1ccccc1O,,3.66 µM (active)
O=C(N/N=C\c1ccco1)Nc1cccc(Cl)c1,,2.31 µM (active)
O=[N+]([O-])c1ccccc1/C=C/C=N/n1c(-c2ccco2)n[nH]c1=S,,11.6 µM (active)
Brc1ccccc1C1N=C(c2ccccc2)NO1 (stereo unspecified),,5.8 µM (active)
CSc1nsc(SC)c1NC(=O)Nc1ccccn1,,5.17 µM (active)
CSc1nnc(-c2ccco2)c(-c2ccco2)n1,,11.6 µM (active)
Cc1ccc2cc3c(NC(=O)c4ccco4)nn(C)c3nc2c1,,2.59 µM (active)
CCOC(=O)c1c(NC(=O)/C=C/c2ccc(C)o2)sc(C)c1C,,3.26 µM (active)
O=C(NCC1CCCO1)c1ccc([N+](=O)[O-])o1 (stereo unspecified),,23.1 µM (active)
CN(C)CCN(C(=O)/C=C/c1cccs1)c1nc2ccc(F)cc2s1,,2.06 µM (active)
CCCc1nc([N+](=O)[O-])c(S(=O)(=O)c2ccccc2)n1CC(C)C,,3.26 µM (active)
O=C(CN1CC(=O)Oc2ccccc21)OCC(=O)c1ccc(F)cc1,,18.4 µM (active)
c1ccc(N/N=C2\CCCc3ccccc32)nc1,,14.6 µM (active)
COc1cc2c(cc1NC(=O)c1ccccc1F)CCCC2,,6.51 µM (active)
Cc1nc(NC(=O)c2ccc(Br)o2)ccc1Br,,9.2 µM (active)
c1ccc(N=NC2=NN(c3ccccc3)CS2)cc1,,5.8 µM (active)
CCCS(=O)(=O)c1nc(S(=O)(=O)c2ccc(C)cc2)c(N2CC(C)OC(C)C2)s1 (stereo unspecified),7.58%,

SMILES,activation,Potency
COc1cccc(-c2nc(-c3ccccc3)no2)c1,,2.91 µM (active)
COC(=O)c1sccc1NC(=O)c1cc(C)on1,,16.4 µM (active)
O=c1cc(-c2ccco2)nc(SCc2cccc(Cl)c2)[nH]1,,1.16 µM (active)
O=C1c2cccc3cccc(c23)C(=O)N1CCCN(C(=O)c1cccs1)c1cccc(F)c1,,2.31 µM (active)
O=C(NC(=S)Nc1nc(-c2ccccc2)cs1)c1cccs1,,3.66 µM (active)
Nc1nc(Nc2cccc(Cl)c2)nc(NCCO)c1[N+](=O)[O-],,2.59 µM (active)
CNc1ccc(Br)cc(C(=O)/C=C/c2cccc(Cl)c2Cl)c1=O,,1.84 µM (active)
CCn1c(SCC(=O)N/N=C/C=C\c2ccco2)nc2ccccc21,,1.84 µM (active)
CCCc1c(C(=O)N/N=C/c2cccs2)nnn1-c1nonc1N,,4.11 µM (active)
COC(=O)c1c(NC(=O)c2ccccc2)sc(C(N)=O)c1C,,1.46 µM (active)
O=C(Cn1ncc(Cl)c(Cl)c1=O)NC1CCS(=O)(=O)C1 (stereo unspecified),,6.51 µM (active)
c1ccc(CNc2nc(NCc3ccco3)nc(N3CCOCC3)n2)cc1,,5.17 µM (active)
COC(=O)c1sccc1NC(=O)c1cccc(F)c1,,18.4 µM (active)
N#C/C(=C\c1ccccc1)c1ccccn1,,13 µM (active)
CCOc1ncccc1-c1nc(-c2cccs2)no1,,18.4 µM (active)
O=[N+]([O-])c1ccccc1N/N=C/c1c[nH]c2ccccc12,,2.59 µM (active)
Cc1nn2c(-c3ccccc3)nnc2c2ccccc12,,4.11 µM (active)
O=C(CSc1nccc(-c2cccs2)n1)Nc1cccc(Cl)c1Cl,,2.31 µM (active)
O=C(CSc1nc2ccccc2s1)N/N=C/c1ccco1,,8.2 µM (active)
O=C(COc1cccnc1[N+](=O)[O-])Nc1cccc2ccccc12,,16.4 µM (active)
Cn1c(N)c(C(=O)COC(=O)c2nc(Cl)ccc2Cl)c(=O)n(C)c1=O,,1.46 µM (active)
Cc1csc2c(=O)sc(NC(=O)c3cccs3)nc12,,4.11 µM (active)
Cc1sc(NC(=O)c2ccco2)c(CN2CCCCC2)c1C,9.37%,
Cc1cccc(-c2nnc(-c3cccc4ccccc34)o2)c1,,5.17 µM (active)
N#CC1=C(N)Oc2c(ccc3ccccc23)C1c1ccsc1 (stereo unspecified),23.4%,
CCOC(=O)c1sc(NC(=O)c2ccco2)nc1C,,2.59 µM (active)
